PKA-R2B activ – activates the human PKA-R2B holoenzyme complex. P22694+P31323. PKA-R2B holoenzyme dissociation, Cy5-IP20 fluorescence polarization; R2B truncated from residue 108, S112A mutant; 0% DMSO only, 100% 113 µM cGMP. activation, % at 11.4 µM. 0.079% of 340,000 active;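 active = activation above a cutoff set at the mean over all compounds plus 3 SD, cut at about 18% in these data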;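 also: higher means more holoenzyme dissociation and a rise in polarization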
JMJD2C inh – blocks human GASC-1 demethylase activity; Q9H3R0; GST-JMJD2C(1-420) H3K9me3 demethylation, DELFIA europium; inhibition, % at 2.35 µM; 0.069% of 330,000 active; AID 2099;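 active = more than half of a compound's replicate wells show inhibition beyond 50%, single wells judged on their own value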;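 also: signal counts dimethyl H3K9 product captured on neutravidin plate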
Target sequence (Q9H3R0 1-420 limits assumed): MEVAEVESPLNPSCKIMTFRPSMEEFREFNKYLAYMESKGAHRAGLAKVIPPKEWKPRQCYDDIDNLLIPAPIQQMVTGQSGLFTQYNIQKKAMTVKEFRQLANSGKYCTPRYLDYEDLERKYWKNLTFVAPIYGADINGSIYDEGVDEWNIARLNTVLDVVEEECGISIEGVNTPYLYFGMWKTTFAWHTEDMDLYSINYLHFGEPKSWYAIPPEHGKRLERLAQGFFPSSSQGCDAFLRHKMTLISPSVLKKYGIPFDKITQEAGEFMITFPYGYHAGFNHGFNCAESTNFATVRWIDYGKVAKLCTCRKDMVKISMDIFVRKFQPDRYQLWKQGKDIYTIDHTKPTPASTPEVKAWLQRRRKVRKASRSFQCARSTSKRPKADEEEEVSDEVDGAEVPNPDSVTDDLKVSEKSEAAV
PKA-R1A act – activates the PKA-R1A holoenzyme complex; P00514+P68181; PKA-R1A dissociation, Cy5-IP20 fluorescence polarization; scaled: DMSO 0%, 113 µM cGMP 100%; activation, % at 11.4 µM; 0.083% of 340,000 active;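 active = percent activation above the mean of all tested compounds plus 3 SD, cut at about 19% in these data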;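 also: higher means more PKAc released from R1A so a rise in polarization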
V-ATPase pHluor – regulators of yeast V-ATPase proton transport; S. cerevisiae, pHLuorin cytosolic pH fluorescence; response, % at 10 µM; 0.37% of 350,000 active; AID 504577; in the data active = response mostly above about 7.3%, no sharp cut-off; inactive = mostly below about 5.4%; also: actives read high
PolyA inhibitor – blocks polyadenylation in yeast reporter cells; S. cerevisiae SKY197-pL101 polyadenylation reporter, beta-gal luminescence; efflux-impaired pdr1/pdr3 knockout yeast; score 100 = 6 SD above DMSO; activity score, % at 12 µM; 0.02% of 300,000 active;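 active = lowest replicate activity score at least 50, where 100 means six control SD above control mean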;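 also: yeast exposed to compound for 9 h at 30 °C; higher score means more reporter readthrough which indicates perturbed polyadenylation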
CR mimetic SO – lowers age-related superoxide in aged yeast cells. S. cerevisiae aged cells, superoxide DHE fluorescence; stronger effect = lower value. superoxide response (% of plate mean), % at 10 µM. 0.18% of 330,000 active;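 active = superoxide response under a set limit, about three screen SD below normal, cut at about 65% in these data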;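 also: yeast aged for seven days with compound at 30 °C before DHE staining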
V-ATPase pH SP – regulators of yeast V-ATPase proton transport. shares compounds with V-ATPase pHluor. S. cerevisiae pHLuorin cytosolic pH. response, % at 10 µM. 2% of 980 active. AID 602197; in the data active = response above about 24%
R2B FP artifact – counter-screen for PKA-R2B activators: fluorescence polarization artifacts; shares compounds with PKA-R2B activ; FP artifact counterscreen; activation, % at 11.4 µM; 6% of 270 active; AID 504796; in the data active = activation above about 20%;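 also: Cy5 labelled IP20 peptide probe with compound but no PKA protein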
PKA-R2B confirm – confirmation of human PKA-R2B complex activators. 9% of 270 active. activation, % at 11.4 µM. AID 504797. shares compounds with PKA-R2B activ. fluorescence polarization, activation; in the data active = activation above about 19%
R1A FP artifact – counter-screen for PKA-R1A activators: fluorescence polarization artifacts; activation, % at 11.4 µM; Cy5-IP20 peptide alone, fluorescence polarization artifact counterscreen; 7% of 280 active; shares compounds with PKA-R1A act;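 active = mean activation over triplicate runs exceeds the adjusted cutoff derived for the parent primary screen, cut at about 19% in these data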;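 also: no PKA protein present so any polarization rise reflects compound interference; higher means stronger polarization artifact and likely false positive in parent screen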
PKA-R1A confirm – confirmation of PKA-R1A complex activators; activation, % at 11.4 µM; shares compounds with PKA-R1A act; 9% of 280 active; Cy5-IP20 fluorescence polarization, PKA-R1A holoenzyme dissociation;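 active = mean activation over replicate wells exceeds the adjusted hit threshold taken from the earlier primary screen, cut at about 20% in these data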
A number is an active result; ! = a repeat was not active. An excerpt weighted towards active compounds, which were near 0.78% of everything screened.

`Cc1ccc(-n2ncc3c(N4CCN(c5ccccc5)CC4)ncnc32)c(C)c1` gave PKA-R2B activ inactive, JMJD2C inh inactive, PKA-R1A act inactive, V-ATPase pHluor inactive, PolyA inhibitor inactive and CR mimetic SO inactive.
Screening CCC(=O)Nc1sc2c(c1C(N)=O)CCC2 returned PKA-R2B activ 22, JMJD2C inh inactive, PKA-R1A act inactive, V-ATPase pHluor inactive, PolyA inhibitor inactive, CR mimetic SO inactive, R2B FP artifact inactive and PKA-R2B confirm inactive.
Cc1ccc(S(=O)(=O)NC(C)(C)C)cc1C(=O)OCC(=O)N1CCCC1=O was read as PKA-R2B activ 20, JMJD2C inh inactive, PKA-R1A act inactive, V-ATPase pHluor inactive, PolyA inhibitor inactive, CR mimetic SO inactive, R2B FP artifact inactive and PKA-R2B confirm inactive.
Screening Cn1cccc1Cc1nnc(SCC(N)=O)n1CCc1ccccc1 returned PKA-R2B activ inactive, JMJD2C inh inactive, PKA-R1A act inactive, V-ATPase pHluor inactive, PolyA inhibitor inactive and CR mimetic SO inactive.
`O=S(=O)(O)c1cccc2c(N=Nc3ccc(O)c4ncccc34)cccc12` gave PKA-R2B activ 20.8, JMJD2C inh inactive, PKA-R1A act inactive, V-ATPase pHluor inactive, PolyA inhibitor inactive, CR mimetic SO inactive, R2B FP artifact inactive and PKA-R2B confirm inactive.
Screening C/C(CC(=O)Nc1ccccn1)=N\NC(=O)c1cnccn1 returned PKA-R2B activ inactive, JMJD2C inh inactive, PKA-R1A act 19, V-ATPase pHluor 16, PolyA inhibitor inactive, CR mimetic SO inactive, V-ATPase pH SP inactive, R1A FP artifact inactive and PKA-R1A confirm inactive.
CCN(Cc1ccc(Br)s1)C(=O)CSc1nnc(C2CC2)n1C1CC1 was read as PKA-R2B activ inactive, PKA-R1A act inactive and V-ATPase pHluor inactive.
Screening COc1ccc(S(=O)(=O)N2CCCC(C(=O)NCc3ccco3)C2)cc1OC (stereo not given) returned PKA-R2B activ inactive, JMJD2C inh inactive, PKA-R1A act inactive, V-ATPase pHluor inactive, PolyA inhibitor inactive and CR mimetic SO inactive.
For Cc1nc(CCNC(=O)CC2C(=O)NCCN2Cc2ccoc2)nc2c1CCCC2 (stereo not given) the results were PKA-R2B activ 23, JMJD2C inh inactive, PKA-R1A act inactive, V-ATPase pHluor inactive, PolyA inhibitor inactive, CR mimetic SO inactive, R2B FP artifact inactive and PKA-R2B confirm inactive.
`COC(=O)c1sccc1S(=O)(=O)N1CCCC(N(C)CCc2ccccn2)C1` (stereo not given) gave PKA-R2B activ inactive, JMJD2C inh inactive, PKA-R1A act inactive, V-ATPase pHluor inactive, PolyA inhibitor inactive and CR mimetic SO inactive.
COC(=O)CN(c1ccccc1F)S(=O)(=O)c1ccc(C)cc1 was read as PKA-R2B activ inactive, JMJD2C inh inactive, PKA-R1A act inactive, V-ATPase pHluor inactive, PolyA inhibitor inactive and CR mimetic SO inactive.
COC(=O)c1ccc(N2CCN(S(=O)(=O)c3ccc(C)cc3)CC2)c([N+](=O)[O-])c1 was read as PKA-R2B activ inactive, JMJD2C inh inactive, PKA-R1A act inactive, V-ATPase pHluor inactive, PolyA inhibitor inactive and CR mimetic SO inactive.
For Cn1ccnc1SCc1ccc(Cl)cc1Cl the results were PKA-R2B activ inactive, JMJD2C inh inactive, PKA-R1A act inactive, V-ATPase pHluor inactive, PolyA inhibitor inactive and CR mimetic SO inactive.
For O=[N+]([O-])c1ccccc1S(=O)(=O)N1CCCC(C(F)(F)F)C1 (stereo not given) the results were PKA-R2B activ inactive, JMJD2C inh inactive, PKA-R1A act inactive, V-ATPase pHluor inactive, PolyA inhibitor inactive and CR mimetic SO inactive.
Screening COc1ccc(/C=C/C(=O)OCC(=O)NC(C)CCc2ccccc2)cc1OC (stereo not given) returned PKA-R2B activ inactive, JMJD2C inh inactive, PKA-R1A act inactive, V-ATPase pHluor inactive and CR mimetic SO inactive.
Screening Cc1cc(=O)n2[nH]c(NCc3ccccc3F)nc2n1 returned PKA-R2B activ 35.9, JMJD2C inh inactive, PKA-R1A act 30.4, V-ATPase pHluor inactive, PolyA inhibitor inactive, CR mimetic SO inactive, R2B FP artifact 33.9, PKA-R2B confirm 31.5, R1A FP artifact 33.9 and PKA-R1A confirm 34.6.
CCOC(=O)NC(=O)/C(C#N)=N\Nc1cccc(Cl)c1 was read as PKA-R2B activ inactive, JMJD2C inh inactive, PKA-R1A act inactive, V-ATPase pHluor inactive, PolyA inhibitor inactive and CR mimetic SO inactive.
For Cc1cccc(/C=N/NC(=O)c2cc(Br)ccc2OCc2ccccc2)n1 the results were PKA-R2B activ 19, PKA-R1A act inactive, V-ATPase pHluor inactive, PolyA inhibitor inactive, CR mimetic SO inactive, R2B FP artifact inactive and PKA-R2B confirm inactive.
Cc1ccc(NC(=S)N2CCC(N(C)CC3CCCO3)CC2)cc1 (stereo not given) was read as PKA-R2B activ inactive, JMJD2C inh inactive, PKA-R1A act inactive, V-ATPase pHluor inactive, PolyA inhibitor inactive and CR mimetic SO inactive.
O=C(NC1CCCCC1)c1cc(S(=O)(=O)N2CCN(c3ccccc3)CC2)ccc1Cl was read as PKA-R2B activ 20.0, PKA-R1A act inactive, V-ATPase pHluor inactive, CR mimetic SO inactive, R2B FP artifact inactive and PKA-R2B confirm inactive.
CC1=C/C(=C(\c2cc(C)c(O)c(Br)c2)c2ccccc2S(=O)(=O)O)C=C(Br)C1=O was read as PKA-R2B activ 40.2, JMJD2C inh inactive, PKA-R1A act 34.3, V-ATPase pHluor inactive, PolyA inhibitor inactive, CR mimetic SO inactive, R2B FP artifact 58.7, PKA-R2B confirm 55.4, R1A FP artifact 58.7 and PKA-R1A confirm 55.1.
For C[C@@]12CCC=C[C@H]1[C@H](c1ccccc1Br)N(Cc1ccccc1)C2=O the results were PKA-R2B activ inactive, PKA-R1A act inactive, V-ATPase pHluor inactive, CR mimetic SO inactive, R2B FP artifact inactive and PKA-R2B confirm inactive.
For CC(C(=O)O)c1ccc(-c2ccccc2)c(F)c1 (stereo not given) the results were PKA-R2B activ 20.6!, JMJD2C inh inactive, PKA-R1A act inactive, V-ATPase pHluor inactive, PolyA inhibitor inactive, CR mimetic SO inactive, R2B FP artifact inactive and PKA-R2B confirm inactive.
